TGFb SMAD3 inh = inhibitors of TGF-b signaling. HepG2 CAGA-GFP TGF-b/SMAD3 reporter, GFP fluorescence, 18 h; TGF-beta stimulated, 500 pg/mL final. Potency, µM (highest dose often 46.1 µM), for the others: at the highest dose activity, negative = inhibition, usual class: inhibitors. 410,000 tested, 1.2% active. AID 588855; further: potency means the concentration at half of the fitted maximal effect; on the % scale 0 is the no-effect control and ±100 the full control effect; nearly all actives have a fitted effect of over 65% in size
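HEPG2 CAGA-GFP cells (1000/well, DMEM with 1% FBS) were pre-incubated 2 h at 37 degrees C, given compound by pin tool, then stimulated with TGF-beta at 500 pg/mL final for 18 h before per-cell GFP fluorescence imaging.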
CtBP-E1A inh = inhibitors of CtBP/E1A interaction. activity change, % (concentration not given with the values). AlphaScreen GST-E1A/His-CtBP binding, 1536-well; stronger effect = lower value. 340,000 tested, 0.49% active; in the data active means activity change below about -65%; inconclusive means mostly about -30% to -63%; further: on the % scale 0 is the no-effect control and ±100 the full control effect
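Homogeneous bead-based format: GST-tagged E1A captured on glutathione donor beads, His-tagged CtBP on nickel acceptor beads; compounds precede bead addition by 2 h at 37 °C.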
ATXN2 expr inh = reduces ATXN2 reporter expression in HEK-293 cells | HEK-293 ATXN2-luciferase reporter, luminescence, 24 h | 360,000 tested, 0.72% active | Potency, µM (top dose mostly 57 µM), for the others: at the top dose activity change, negative = inhibition, actives largely listed as inhibitors | AID 1745845; further: potency means the concentration at half of the fitted maximal effect; on the % scale 0 is the no-effect control and ±100 the full control effect; nearly all actives have a fitted effect of over 55% in size
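qHTS (up to 57 uM final) was run with 24 h compound exposure of reporter cells at 37 °C. Each well was multiplexed: SteadyGlo luminescence measured ATXN2-luciferase expression after a fluorogenic Gly-Phe-AFC viability readout (25 uM final).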
HepG2 tox = HepG2 cytotoxicity, counter-screen for TGF-b inhibitors | HepG2 CAGA-GFP viability, ATP luminescence, 18 h | Potency, µM (series often up to 46.1 µM), for the others: at the highest dose activity change, negative = cytotoxicity, most hits filed as cytotoxic | 410,000 tested, 0.76% active; further: potency means the concentration at half of the fitted maximal effect
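CellTiter-Glo luminescence gave cytotoxicity after 18 hours at 37 degrees C. The cells were HepG2 CAGA-GFP in 1% FBS DMEM, stimulated with 500 pg/mL TGF-beta after compound addition. %Activity was normalised to no-cell wells (complete cell-killing) and DMSO (no toxicity), and curves were fitted and classified.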
Six1-Eya2 blk = Six1/Eya2 interaction inhibition | AlphaScreen GST-Six1/His-Eya2 binding, biochemical; stronger effect = lower value | activity change, % (no concentration beside the values) | Q15475+O00167 | 360,000 tested, 0.56% active; in the data active means activity change below about -65%; inconclusive means mostly about -30% to -63%; further: on the % scale 0 is the no-effect control and ±100 the full control effect
Target sequence (O00167 whole entry, looked up): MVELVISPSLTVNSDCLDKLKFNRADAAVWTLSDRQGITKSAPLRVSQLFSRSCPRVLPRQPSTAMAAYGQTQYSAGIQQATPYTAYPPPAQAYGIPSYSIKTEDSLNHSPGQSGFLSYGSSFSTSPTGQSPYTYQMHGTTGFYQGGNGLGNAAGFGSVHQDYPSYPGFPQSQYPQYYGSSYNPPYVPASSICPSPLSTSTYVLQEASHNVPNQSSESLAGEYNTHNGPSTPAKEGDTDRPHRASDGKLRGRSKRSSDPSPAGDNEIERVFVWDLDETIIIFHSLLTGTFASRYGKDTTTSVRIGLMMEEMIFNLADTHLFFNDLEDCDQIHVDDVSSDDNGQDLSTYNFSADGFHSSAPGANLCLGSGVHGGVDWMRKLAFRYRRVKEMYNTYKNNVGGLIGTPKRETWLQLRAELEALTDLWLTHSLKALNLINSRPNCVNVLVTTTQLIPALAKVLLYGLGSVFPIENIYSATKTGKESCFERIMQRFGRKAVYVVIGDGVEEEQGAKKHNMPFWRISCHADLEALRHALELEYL
Target sequence (Q15475 whole entry, looked up): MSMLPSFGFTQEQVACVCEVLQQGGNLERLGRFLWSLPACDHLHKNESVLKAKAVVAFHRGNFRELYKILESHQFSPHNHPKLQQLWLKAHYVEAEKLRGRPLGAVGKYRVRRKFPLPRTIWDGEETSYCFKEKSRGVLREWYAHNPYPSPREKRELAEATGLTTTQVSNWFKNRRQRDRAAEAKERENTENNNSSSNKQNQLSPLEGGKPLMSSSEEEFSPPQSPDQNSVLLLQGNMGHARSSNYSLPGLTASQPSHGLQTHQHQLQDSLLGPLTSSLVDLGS
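Homogeneous AlphaScreen proximity assay pairing GST-Six1 with His-tagged Eya2 (added as 5X mix: 250 nM and 500 nM) in 50 mM Tris pH 8.0, 300 mM NaCl, 1 mM TCEP. Glutathione donor and nickel acceptor beads; 1 h, 37 °C, dark.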
S2 tox = reduces viability in counter-screen for ATXN expression inhibitors. S2 cells (HEK-293 line with an ATXN2-luciferase reporter) viability, CellTiter-Fluor protease fluorescence, 24 h. Potency, µM (series often up to 56.7 µM), most hits filed as cytotoxic. 400,000 tested, 0.49% active. AID 651635; further: potency means the concentration at half of the fitted maximal effect; nearly all actives have a fitted effect of over 40% in size
* marks the source's active call; other numbers are inactive results; i = inactive; u = inconclusive; x = no result shown; ! = a repeat was not active. This is a sample that favours compounds with a hit; in the whole collection about 2.8% have one here. Unless noted, the call rests on the fitted dose curve; in most records, active means well fitted curve in the direction sought with a large enough effect; inconclusive means small, poorly fitted or top-dose-only effect, or another doubt; inactive means no such curve, though single readings can be large; an effect the other way counts as inactive or inconclusive.

SMILES | TGFb SMAD3 inh | CtBP-E1A inh | ATXN2 expr inh | HepG2 tox | Six1-Eya2 blk | S2 tox
NC(N)=NN=C(c1ccc(F)cc1)c1ccc(C(F)(F)F)cc1 | 10µM* | 8 | u | -109% | 1 | x
CCc1nnc(NC(=O)c2nc(S(=O)(=O)Cc3ccccc3)ncc2Cl)s1 | u | -2 | u | -95% | 14 | u
Cc1cc(C)n(-c2ccc([N+](=O)[O-])cc2-c2nn[nH]n2)n1 | 1% | 17 | 8% | 4% | 2 | i
COc1ccc2[nH]c(C)c(CCNC(=S)Nc3cc(C)ccc3C)c2c1 | -11% | -5 | -10% | -29% | 9 | i
COc1ccc(/C=C2\CCn3c2nc2cc(C(=O)O)ccc2c3=O)cc1OC | 1% | -7 | -2% | 6% | -21 | i
Cc1cccc(Cl)c1NC(=O)N1CCCN(c2nc3ccc(Cl)cc3s2)CC1 | 14µM* | x | x | -63% | 0 | u
COc1ccccc1-c1cc(NC=O)c2ncc(-c3cccc(C(F)(F)F)c3)n2c1 | u | 2 | u | -39% | -1 | u
CCC1CCCCN1CCCNC(=O)c1ccc2c(c1)N(Cc1ccccc1)C(=O)c1ccccc1S2(=O)=O (configuration not stated) | x | x | x | -51% | x | x
Cc1ccc(CNc2nc(CN3CCSCC3)nc3ccccc23)o1 | x | x | x | x | x | i
CC(C)Oc1ccc(C(=O)Nc2nc3ccccc3[nH]2)cc1 | 2% | 1 | 4.5µM* | -21% | -1 | i
O=C1C=C(Nc2ccccc2C(=O)O)c2ccccc2C1=O | u | -29 | 8% | 16µM* | -20 | i
COc1cc(CN2CCC3(CC2)CC3C(=O)Nc2ccc3sc(C)nc3c2)ccc1F (configuration not stated) | x | x | x | x | x | i
O=C(CC1(O)C(=O)Nc2cc(Cl)cc(Cl)c21)c1ccncc1 (configuration not stated) | u | 8 | u | -106% | 2 | 25µM*
COc1ccc(CNS(=O)(=O)c2cc3c(cc2C)n(C)c(=O)c(=O)n3C)cc1 | -3% | x | 6% | -15% | x | i
Cc1ncc2c(c1CNC(=O)c1ccccc1F)CCN(C(=O)c1csc(-c3cccs3)n1)C2 | x | x | x | x | x | i
Cc1ccc(-c2noc(-c3ccc(N4CCCCC4C)c([N+](=O)[O-])c3)n2)cc1 (configuration not stated) | -21% | x | -28% | 5% | x | i
Cc1cc(NC(=O)CSc2nnc(-c3ccc(O)cc3)o2)no1 | 8% | -29 | 4% | -4% | u | i
Cc1coc2c(C)c3oc(=O)c(CCC(=O)NCCc4ccccc4)c(C)c3cc12 | -20% | x | x | -28% | x | x
Cc1ccc2c(CN(C)Cc3ccc(OC(F)F)cc3)cc(=O)oc2c1C | -29% | 9 | -27% | 13µM* | 5 | i
Cc1c(C(=O)Nc2ccc(Br)cc2)cnn1C | 7% | 6 | 48% | -59% | -5 | i
CS[C@H]1SC[C@@H]2C(=O)N(C)[C@H](C(C)C)C(=O)OC[C@H](NC(=O)c3cnc4ccccc4n3)C(=O)N[C@H](C)C(=O)N(C)[C@@H]1C(=O)N(C)[C@H](C(C)C)C(=O)OC[C@H](NC(=O)c1cnc3ccccc3n1)C(=O)N[C@H](C)C(=O)N2C | x | x | 0.011µM* | x | x | x
O=S(=O)(Nc1cccc(-c2cn3cccnc3n2)c1)c1ccccc1 | -3% | -21 | 3% | -4% | -83* | i
O=C(CC1CC2CCC1C2)Nc1nc(-c2ccccn2)cs1 (configuration not stated) | -29% | u | -24% | -23% | u | u
COc1ccc(S(=O)(=O)NCc2cccnc2)cc1Br | -20% | x | x | 7.1µM* | -1 | u
CN(C)CCNc1ccc(CO)c2oc3ccc(O)cc3c(=O)c12 | u | u | 21µM* | -27% | -24 | 27µM*
SMILES | TGFb SMAD3 inh | CtBP-E1A inh | ATXN2 expr inh | HepG2 tox | Six1-Eya2 blk | S2 tox
O=C1C(NS(=O)(=O)c2cccs2)=C(N2CCN(c3cccc(C(F)(F)F)c3)CC2)C(=O)c2ccccc21 | u | -80* | -25% | 0% | -68* | i
Cc1ccc(S(=O)(=O)Nc2ccccc2C(C(=O)OC(C)(C)C)C(=O)OC(C)(C)C)cc1 | x | -1 | x | x | -1 | x
CCC(=O)NC(c1cccs1)c1cc(Cl)c2ccccc2c1O (configuration not stated) | u | x | -30% | 1% | x | i
COc1ccc(CC2S/C(=N/N=C/c3ccccc3O)NC2=O)cc1 (configuration not stated) | 7.9µM* | 8 | u | -51% | -2 | u
COc1cc2ccnc(C=O)c2cc1OC | 0% | 0 | x | 2% | u | i
Cc1sc2nc(C(C)C)nc(SCC(=O)N3CCN(C(=O)c4ccco4)CC3)c2c1C | -50% | -10 | 32µM* | -13% | -18 | x
CC(C(Sc1ccccc1N)c1ccccc1)[N+](=O)[O-] (configuration not stated) | u | -4 | u | -70% | -16 | 28µM*
Cc1ccnc2c1ccc1ccccc12 | -7% | 2 | -1% | -16% | 1 | i
CC(=O)c1cccc(NC(=O)c2cccc(N3C(=O)c4ccccc4C3=O)c2)c1 | 1% | -3 | -4% | 2.8µM* | 0 | i
CC1=NN(c2ccccc2)C(=O)/C1=C\C=C\c1ccccc1 | 8.9µM* | 5 | u | -56% | -2 | u
O=C(O)COc1ccccc1/C=C1\SC(=S)N(NC(=O)c2ccccc2O)C1=O | -33% | -81* | 16% | 0% | -73* | i
c1ccc(N2CCN(Cc3ccnc4ccccc34)CC2)cc1 | 0% | -7 | -4% | -2% | 0 | u
Cc1cccc(C)c1-n1nnnc1C(c1ccccc1)N1CCN(C/C=C/c2ccccc2)CC1 (configuration not stated) | u | -27 | -20% | 5% | u | i
O=C(CSc1cccc2cccnc12)Nc1cccc(S(=O)(=O)N2CCOCC2)c1 | 0% | 2 | -22% | -25% | 0 | i
COc1cc(NC(=O)CN2c3ccccc3CC2C)cc(OC)c1OC (configuration not stated) | 3% | 0 | -2% | -24% | -8 | i
C/C(=N\Nc1c(Cl)c(Cl)nc(C(=O)O)c1Cl)c1ccc(O)cc1 | -29% | u | -5% | -10% | -67* | i
O=C(N/N=C(\c1ccccc1)c1ccccn1)c1cccc([N+](=O)[O-])c1 | u | x | x | -1% | -91* | u
CN(C)CCNC(=O)c1cccc2ccc(-c3ccc(-c4ccccc4)cc3)nc12 | -15% | -16 | -14% | -92% | -21 | 27µM*

From PubChem
